PfHsp40 rescue: restores yeast growth despite PfHsp40 toxicity. S. cerevisiae expressing PfHsp40, growth rescue, ATP luminescence. 340,000 tested, 0.68% active. growth rescue, % at 12.5 µM. AID 504582; in the data active = growth rescue above about 28%, passing the limit was not always enough; inconclusive = no clear call, values can overlap the other calls;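 note: yeast W303a lacking pdr1 and pdr3 grown in galactose medium; growth measured after three days at 30 °C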
Vc quorum ag: induces V. cholerae light production without autoinducers. V. cholerae BH1578 lux reporter, luminescence, 6 h. activation, % at 18.7 µM. 350,000 tested, 0.16% active; in the data active = activation mostly above about 9.7%, no sharp cut-off; inconclusive = no clear call, values can overlap the other calls; inactive = mostly below about 3.7%
PrPC TRFRET: reduces human prion protein on the cell surface; AID 720596; 370,000 tested, 0.43% active; P04156; cell surface PrPC, TR-FRET read-out; inhibition, % at 13.8 µM; in the data active = inhibition above about 24%
3CLpro inhibitor: SARS-CoV 3CLpro protease inhibition. recombinant SARS-CoV 3CLpro, quenched FRET peptide cleavage. inhibition, % at 6 µM. 290,000 tested, 0.14% active; in the data active = inhibition above about 12%
PriA SSB inh: inhibitors of Klebsiella pneumoniae PriA binding to SSB C-terminal tail; AlphaScreen SSBct-PriA binding, biotinylated peptide; inhibition, % at 33 µM; 430,000 tested, 0.6% active; AID 1272365; in the data active = inhibition mostly above about 37%, no sharp cut-off; inactive = mostly below about 20%
PrP 5UTR inh: inhibition of PrP 5' UTR reporter expression. cell-based PrP 5' UTR mRNA reporter, plate reader. inhibition, % (test concentration not listed). 340,000 tested, 0.35% active. AID 488862; in the data active = inhibition above about 52%
A number is an active result; . = inactive; ? = inconclusive; / = no result shown. This is a sample that favours compounds with a hit; in the whole collection about 1.6% have one here.

SMILES	PfHsp40 rescue	Vc quorum ag	PrPC TRFRET	3CLpro inhibitor	PriA SSB inh	PrP 5UTR inh
CCSc1ccc(C(=O)Nc2nnc(Cc3cccs3)o2)cc1	/	/	/	/	36.0	/
COc1cn2c(cc1=O)C(=O)N(CCNC(=O)c1ccc(Br)o1)CC2	/	/	/	/	.	/
Clc1ccccc1CN(Cc1ccco1)Cc1nnnn1C1CCCC1	331.1	.	.	.	.	.
O=C(Oc1c(CN2CCOCC2)cc(Cl)c2cccnc12)c1ccccc1	.	.	.	.	.	.
Cc1cc(C(=O)Nc2nc(-c3ccccn3)cs2)ccc1[N+](=O)[O-]	73	.	.	.	47	.
CCOc1ccc(NC(=S)Nc2cccc3ccccc23)cc1	.	.	.	.	50	.
C=CC(n1cncn1)C(O)(c1ccccc1)c1ccccc1 (configuration not stated)	146	.	.	/	.	.
COCc1ccc(O)c2ncccc12	.	.	.	.	94.1	.
COC(=O)C1CCN(C(=O)C2CN(C(C)=O)C2)CC1	/	/	/	/	.	/
CCN(CC)S(=O)(=O)c1ccc(C(O)=C2C(=O)C(=O)N(CCOC)C2c2ccccc2)cc1 (configuration not stated)	/	/	/	/	.	/
Cc1ccc2nc(N(Cc3cccnc3)C(=O)c3ccn(C)n3)sc2c1	/	/	/	/	.	/
O=C(NCc1ccc2c(c1)OCO2)Nc1cccc(Cl)c1	.	.	.	.	.	.
CC(=O)Nc1nc(C)c(Oc2ccc(Cl)cc2Cl)c(=O)[nH]1	.	17	.	.	.	.
O=C(CSc1cccc2cccnc12)Nc1cc(Cl)cc(Cl)c1	/	/	/	/	57	/
O=C(Nc1nc(-c2ccccn2)cs1)c1cc(S(=O)(=O)N2CCOCC2)c(Cl)cc1Cl	/	/	/	/	76	/
CC(C)c1cccc2sc(N(CC3CCCO3)C(=O)c3ccn(C)n3)nc12 (configuration not stated)	/	/	/	/	.	/
CCCCCCC(Cl)(Cn1ccnc1)c1ccccc1 (configuration not stated)	255.1	.	.	/	.	.
Cn1c(-c2ccccc2)cnc1SCC(=O)NCc1ccc2c(c1)OCO2	/	/	/	/	.	/
Cc1ccc(-c2nc3cnccn3c2Nc2ccc3c(c2)OCO3)cc1	.	.	.	.	38	.
N=C1CCCN1CC(=O)c1ccc(Br)cc1	46	.	.	.	.	.
CCOc1cc(S(=O)(=O)NC2CC(C)(C)NC(C)(C)C2)ccc1Cl	123	.	.	.	.	.
O=C(Nc1nnc(Cc2cccs2)o1)c1ccc(Cl)s1	/	/	/	/	35.0	/
N#Cc1nc(Cc2ccccc2)oc1N1CCN(c2ccccc2)CC1	.	.	.	.	45	.
COc1ccccc1-c1c(N)oc2cc(O)ccc2c1=O	/	/	/	/	.	/
COc1ccc(C(=O)NCCN2CCN(c3ccccc3OC)CC2)cc1	/	/	/	/	.	/
SMILES	PfHsp40 rescue	Vc quorum ag	PrPC TRFRET	3CLpro inhibitor	PriA SSB inh	PrP 5UTR inh
CCC(C)(O)c1cc2ccccc2c(=O)o1 (configuration not stated)	/	/	/	/	.	/
COc1ccc(CN2CCN(C(C)C(=O)N(C)Cc3cccc(F)c3)CC2)cc1OC (configuration not stated)	.	.	.	.	52	.
CCN1C(=O)[C@H]2[C@@H](c3ccc(C)cc3)N3C(=O)N(c4ccccc4)C(=O)[C@@]3(CC)[C@H]2C1=O	35	.	.	.	.	.
CCOc1ccc(C(=S)N2CCCC2)cc1OCC	.	.	.	.	.	.
CCCCCc1cc(=O)oc2c(C(CCN3CCCCC3)c3ccc(OC)cc3)c(OC)cc(OC)c12 (configuration not stated)	.	.	.	/	.	.
CC(=O)c1c(N2CCN(c3ccccc3)CC2)nc(=S)n(-c2ccccc2)c1C	.	/	.	.	.	.
Cc1ccc(N=c2ssnc2Cl)cc1	.	.	.	.	.	.
CCN1CCN(c2oc(COc3ccc(-c4ccccc4)cc3)nc2C#N)CC1	.	.	.	.	41	.
O=C(Nc1nc(-c2ccccn2)cs1)c1ccccc1	/	/	/	/	101	/
O=c1cc(CSc2ccc(Cl)cc2)nc(-c2ccccn2)[nH]1	325.0	.	.	.	.	.
CCCCCc1cc(=O)oc2c(C(CCN3CCCC3)c3ccc(N(C)C)cc3)c(OC)cc(OC)c12 (configuration not stated)	.	.	.	/	49.6	.
COc1ccc(OCC(=O)NNC(=S)NC(=O)C2CCCCC2)cc1	346	.	.	.	/	.
CCOC(=O)c1ccc(NC(=O)c2ncc(-c3ccc(Cl)cc3)o2)cc1	/	/	/	/	.	/
